# Experimental data reported in publication PMC5540273 (PLoS ONE, 2017).
# Like-named read-outs stand apart in the source and are kept apart here.
# What was measured:
# FGFR1 = settings: concentration: 1 μM, replicates: in singlicate; n = 1
# FGFR2 = settings: concentration: 1 μM, replicates: in singlicate; n = 1
# FGFR3 = settings: concentration: 1 μM, replicates: in singlicate; n = 1
# FGFR4 = settings: concentration: 1 μM, replicates: in singlicate; n = 1
# FGR = settings: concentration: 1 μM, replicates: in singlicate; n = 1
# FLT1 = settings: concentration: 1 μM, replicates: in singlicate; n = 1
# FLT3-autoinhibited = settings: concentration: 1 μM, replicates: in singlicate; n = 1
# FLT3 = settings: concentration: 1 μM, replicates: in singlicate; n = 1
# FLT4 = settings: concentration: 1 μM, replicates: in singlicate; n = 1
# FRK = settings: concentration: 1 μM, replicates: in singlicate; n = 1
# FYN = settings: concentration: 1 μM, replicates: in singlicate; n = 1
# GAK = settings: concentration: 1 μM, replicates: in singlicate; n = 1
# GCN2(Kin.Dom.2,S808G) = test system: T1, GCN2(Kin.Dom.2,S808G); settings: concentration: 1 μM, replicates: in singlicate; n = 1
# T1 construct: gene EIF2AK4
# GRK1 = settings: concentration: 1 μM, replicates: in singlicate; n = 1
# GRK2 = test system: T2, GRK2; settings: concentration: 1 μM, replicates: in singlicate; n = 1
# T2 construct: gene ADRBK1
# GRK3 = test system: T3, GRK3; settings: concentration: 1 μM, replicates: in singlicate; n = 1
# T3 construct: gene ADRBK2
# GRK4 = settings: concentration: 1 μM, replicates: in singlicate; n = 1
# GRK7 = settings: concentration: 1 μM, replicates: in singlicate; n = 1
# GSK3A = settings: concentration: 1 μM, replicates: in singlicate; n = 1
# GSK3B = settings: n = 1
# [1] = concentration: 1 μM, replicates: in singlicate
# 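Further: KINOMEscan kinase panel screen.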
smiles,measurement,setting,value
CCn1cnc2c(NCc3ccccc3)ncnc21 [SKF-96418],%Inh,FGFR1,0%
same,%Inh,FGFR2,0%
same,%Inh,FGFR3,0%
same,%Inh,FGFR4,0%
same,%Inh,FGR,0%
same,%Inh,FLT1,0%
same,%Inh,FLT3-autoinhibited,0%
same,%Inh,FLT3,0%
same,%Inh,FLT4,0%
same,%Inh,FRK,0%
same,%Inh,FYN,0%
same,%Inh,GAK,0%
same,%Inh,"GCN2(Kin.Dom.2,S808G)",0%
same,%Inh,GRK1,39%
same,%Inh,GRK2,0%
same,%Inh,GRK3,0%
same,%Inh,GRK4,6%
same,%Inh,GRK7,0%
same,%Inh,GSK3A,0%
same,%Inh,GSK3B; [1],35%
CSc1ccc(NC2=C(c3ccc(Cl)cc3)C(=O)NC2=O)cc1 [SB-317658],%Inh,FGFR1,0%
same,%Inh,FGFR2,9%
same,%Inh,FGFR3,6%
same,%Inh,FGFR4,0%
same,%Inh,FGR,29%
same,%Inh,FLT1,5%
same,%Inh,FLT3-autoinhibited,5%
same,%Inh,FLT3,1%
same,%Inh,FLT4,3%
same,%Inh,FRK,0%
same,%Inh,FYN,4%
same,%Inh,GAK,12%
same,%Inh,"GCN2(Kin.Dom.2,S808G)",0%
same,%Inh,GRK1,2%
same,%Inh,GRK2,21%
same,%Inh,GRK3,12%
same,%Inh,GRK4,5%
same,%Inh,GRK7,26%
same,%Inh,GSK3A,37%
same,%Inh,GSK3B; 1 µM,0%
Cc1ccccc1CC(=O)N1CCc2cc(-c3cn(C)c4ncnc(N)c34)ccc21 [GSK2603346],%Inh,FGFR1,0%
same,%Inh,FGFR2,14%
same,%Inh,FGFR3,8%
same,%Inh,FGFR4,0%
same,%Inh,FGR,22%
same,%Inh,FLT1,59%
same,%Inh,FLT3-autoinhibited,0%
same,%Inh,FLT3,51%
same,%Inh,FLT4,29%
same,%Inh,FRK,2%
same,%Inh,FYN,32%
same,%Inh,GAK,32%
same,%Inh,"GCN2(Kin.Dom.2,S808G)",65%
same,%Inh,GRK1,9%
same,%Inh,GRK2,3%
same,%Inh,GRK3,0%
same,%Inh,GRK4,0%
same,%Inh,GRK7,0%
same,%Inh,GSK3A,1%
same,%Inh,GSK3B; [1],2%
Cc1ccc(NC(=O)c2ccnc(N3CCCCC3)c2)cc1-c1ccc(C(=O)NCC2CC2)cc1 [GW775610],%Inh,FGFR1,4%
same,%Inh,FGFR2,10%
same,%Inh,FGFR3,2%
same,%Inh,FGFR4,0%
same,%Inh,FGR,0%
same,%Inh,FLT1,36%
same,%Inh,FLT3-autoinhibited,6%
same,%Inh,FLT3,72%
same,%Inh,FLT4,0%
same,%Inh,FRK,32%
same,%Inh,FYN,2%
same,%Inh,GAK,0%
same,%Inh,"GCN2(Kin.Dom.2,S808G)",14%
same,%Inh,GRK1,8%
same,%Inh,GRK2,16%
same,%Inh,GRK3,14%
same,%Inh,GRK4,19%
same,%Inh,GRK7,0%
same,%Inh,GSK3A,0%
same,%Inh,GSK3B; [1],0%
